In experiment [1] the target is Tyrosine-protein kinase Fyn (Homo sapiens) (UniProt P06241). The settings on record: at 1 µM.
Experiment [2] has as its target Tyrosine-protein kinase HCK (Homo sapiens) (UniProt P08631). The following applies: at 0.1 µM.
Experiment [3] has the same target. The settings on record: at 1 µM.
In experiment [4] the target is Insulin-like growth factor 1 receptor (Homo sapiens) (UniProt P08069). The following applies: at 0.1 µM.
For experiment [5] the target is unchanged. The following applies: at 1 µM.
The target in experiment [6] is Insulin receptor (Homo sapiens) (UniProt P06213). The settings on record: at 0.1 µM.
Insulin receptor (Homo sapiens), sequence (P06213 28-758 limits assumed): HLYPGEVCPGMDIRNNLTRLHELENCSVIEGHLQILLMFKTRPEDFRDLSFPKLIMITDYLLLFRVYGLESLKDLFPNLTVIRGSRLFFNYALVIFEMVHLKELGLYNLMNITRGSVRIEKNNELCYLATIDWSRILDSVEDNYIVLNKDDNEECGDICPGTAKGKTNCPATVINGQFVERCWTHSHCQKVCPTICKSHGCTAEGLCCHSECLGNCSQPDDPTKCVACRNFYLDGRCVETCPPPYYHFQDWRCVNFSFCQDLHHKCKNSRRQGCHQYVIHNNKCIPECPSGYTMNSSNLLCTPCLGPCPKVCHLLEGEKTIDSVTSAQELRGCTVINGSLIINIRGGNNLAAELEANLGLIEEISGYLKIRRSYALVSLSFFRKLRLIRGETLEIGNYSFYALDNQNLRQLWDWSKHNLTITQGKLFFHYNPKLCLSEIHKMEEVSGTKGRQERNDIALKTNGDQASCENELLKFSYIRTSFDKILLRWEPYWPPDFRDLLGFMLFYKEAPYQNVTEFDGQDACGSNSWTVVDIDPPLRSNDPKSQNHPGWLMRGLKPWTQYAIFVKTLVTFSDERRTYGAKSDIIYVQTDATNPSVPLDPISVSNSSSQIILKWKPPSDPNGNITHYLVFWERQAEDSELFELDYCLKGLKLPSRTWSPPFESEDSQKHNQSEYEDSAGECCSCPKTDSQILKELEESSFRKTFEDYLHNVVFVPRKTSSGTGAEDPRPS
Insulin receptor (Homo sapiens), sequence (P06213 763-1382 limits assumed): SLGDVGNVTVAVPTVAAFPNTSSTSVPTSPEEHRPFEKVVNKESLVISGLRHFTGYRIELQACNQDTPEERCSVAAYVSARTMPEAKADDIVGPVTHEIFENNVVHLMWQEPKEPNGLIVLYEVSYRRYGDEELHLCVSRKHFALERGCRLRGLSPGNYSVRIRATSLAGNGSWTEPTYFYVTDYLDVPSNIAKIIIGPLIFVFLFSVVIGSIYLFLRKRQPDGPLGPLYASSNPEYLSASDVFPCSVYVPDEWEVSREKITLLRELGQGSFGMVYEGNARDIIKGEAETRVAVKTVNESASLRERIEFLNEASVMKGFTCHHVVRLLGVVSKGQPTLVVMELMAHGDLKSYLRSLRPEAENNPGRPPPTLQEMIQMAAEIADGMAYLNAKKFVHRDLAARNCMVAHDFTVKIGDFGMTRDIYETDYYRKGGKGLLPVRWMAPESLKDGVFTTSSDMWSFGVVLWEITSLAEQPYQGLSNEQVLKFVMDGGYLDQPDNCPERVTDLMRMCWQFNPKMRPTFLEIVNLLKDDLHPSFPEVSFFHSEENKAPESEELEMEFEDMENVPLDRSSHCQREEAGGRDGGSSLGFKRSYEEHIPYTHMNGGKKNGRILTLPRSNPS
Experiment [7] has the same target. The following applies: at 1 µM.
The target in experiment [8] is Insulin receptor-related protein (Homo sapiens) (UniProt P14616). The following applies: at 0.1 µM.
Experiment [9] shares this target. The following applies: at 1 µM.
Experiment [10] addresses T1, Tyrosine-protein kinase ITK/TSK (Homo sapiens) (UniProt Q08881).
T1 sequence (whole entry): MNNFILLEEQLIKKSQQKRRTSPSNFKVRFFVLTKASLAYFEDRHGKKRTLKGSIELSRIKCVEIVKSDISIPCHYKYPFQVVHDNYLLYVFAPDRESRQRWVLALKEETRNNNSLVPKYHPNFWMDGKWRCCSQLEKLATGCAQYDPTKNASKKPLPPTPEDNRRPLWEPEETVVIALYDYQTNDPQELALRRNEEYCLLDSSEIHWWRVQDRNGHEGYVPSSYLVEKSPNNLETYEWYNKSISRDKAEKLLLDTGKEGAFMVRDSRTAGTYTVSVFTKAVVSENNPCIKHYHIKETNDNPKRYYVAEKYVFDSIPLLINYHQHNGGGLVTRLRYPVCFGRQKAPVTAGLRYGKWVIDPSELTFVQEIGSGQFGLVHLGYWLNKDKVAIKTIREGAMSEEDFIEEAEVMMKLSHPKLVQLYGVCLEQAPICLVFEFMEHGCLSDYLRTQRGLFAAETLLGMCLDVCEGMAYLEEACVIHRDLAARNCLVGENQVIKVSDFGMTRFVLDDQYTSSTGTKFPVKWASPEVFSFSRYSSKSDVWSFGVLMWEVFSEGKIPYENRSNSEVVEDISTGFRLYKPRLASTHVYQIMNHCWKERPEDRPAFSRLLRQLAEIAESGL
The following applies: at 0.1 µM.

For experiment [11], the target named is T1, Tyrosine-protein kinase ITK/TSK (Homo sapiens). The following applies: at 1 µM.
For experiment [12], the target named is Tyrosine-protein kinase JAK1 (Homo sapiens) (UniProt P23458). The settings on record: at 0.1 µM.
The target is the same in experiment [13]. The following applies: at 1 µM.
Experiment [14] deals with Tyrosine-protein kinase JAK2 (Homo sapiens) (UniProt O60674). The following applies: at 0.1 µM.
Experiment [15] has the same target. The following applies: at 1 µM.
For experiment [16], the target named is T2, Tyrosine-protein kinase JAK3 (Homo sapiens) (UniProt P52333).
T2 sequence (whole entry): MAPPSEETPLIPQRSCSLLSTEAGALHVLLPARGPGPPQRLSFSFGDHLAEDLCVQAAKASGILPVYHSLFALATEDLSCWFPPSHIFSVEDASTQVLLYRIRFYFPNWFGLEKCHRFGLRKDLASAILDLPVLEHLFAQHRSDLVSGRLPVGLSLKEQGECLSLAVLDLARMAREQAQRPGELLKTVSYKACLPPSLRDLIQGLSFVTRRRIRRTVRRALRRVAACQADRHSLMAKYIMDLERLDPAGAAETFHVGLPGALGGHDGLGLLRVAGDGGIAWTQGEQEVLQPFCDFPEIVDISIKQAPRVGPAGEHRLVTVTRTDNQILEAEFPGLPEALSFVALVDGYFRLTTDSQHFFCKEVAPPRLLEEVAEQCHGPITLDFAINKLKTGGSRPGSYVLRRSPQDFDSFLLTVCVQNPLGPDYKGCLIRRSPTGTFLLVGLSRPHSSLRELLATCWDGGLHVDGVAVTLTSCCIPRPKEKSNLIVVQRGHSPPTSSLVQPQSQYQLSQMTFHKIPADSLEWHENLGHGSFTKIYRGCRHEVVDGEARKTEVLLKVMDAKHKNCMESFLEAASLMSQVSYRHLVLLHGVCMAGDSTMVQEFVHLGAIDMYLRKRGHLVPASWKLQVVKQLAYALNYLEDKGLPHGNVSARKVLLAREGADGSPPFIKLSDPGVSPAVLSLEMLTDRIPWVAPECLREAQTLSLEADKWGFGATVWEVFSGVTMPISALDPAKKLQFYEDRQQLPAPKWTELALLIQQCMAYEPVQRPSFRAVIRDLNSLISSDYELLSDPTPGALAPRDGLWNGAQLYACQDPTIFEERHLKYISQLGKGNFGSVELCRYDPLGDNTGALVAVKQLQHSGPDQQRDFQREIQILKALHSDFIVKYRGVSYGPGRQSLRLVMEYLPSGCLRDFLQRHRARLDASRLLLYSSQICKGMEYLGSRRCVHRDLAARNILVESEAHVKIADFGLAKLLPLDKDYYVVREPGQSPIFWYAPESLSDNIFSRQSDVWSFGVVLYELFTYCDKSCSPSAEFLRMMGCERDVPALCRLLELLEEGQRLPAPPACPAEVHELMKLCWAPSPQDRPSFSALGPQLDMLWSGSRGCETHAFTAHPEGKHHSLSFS
The following applies: at 0.1 µM.

Experiment [17] concerns the target T2, Tyrosine-protein kinase JAK3 (Homo sapiens). The settings on record: at 1 µM.
For experiment [18], the target named is Vascular endothelial growth factor receptor 2 (Homo sapiens) (UniProt P35968). The following applies: at 0.1 µM.
Vascular endothelial growth factor receptor 2 (Homo sapiens), sequence (P35968 whole entry): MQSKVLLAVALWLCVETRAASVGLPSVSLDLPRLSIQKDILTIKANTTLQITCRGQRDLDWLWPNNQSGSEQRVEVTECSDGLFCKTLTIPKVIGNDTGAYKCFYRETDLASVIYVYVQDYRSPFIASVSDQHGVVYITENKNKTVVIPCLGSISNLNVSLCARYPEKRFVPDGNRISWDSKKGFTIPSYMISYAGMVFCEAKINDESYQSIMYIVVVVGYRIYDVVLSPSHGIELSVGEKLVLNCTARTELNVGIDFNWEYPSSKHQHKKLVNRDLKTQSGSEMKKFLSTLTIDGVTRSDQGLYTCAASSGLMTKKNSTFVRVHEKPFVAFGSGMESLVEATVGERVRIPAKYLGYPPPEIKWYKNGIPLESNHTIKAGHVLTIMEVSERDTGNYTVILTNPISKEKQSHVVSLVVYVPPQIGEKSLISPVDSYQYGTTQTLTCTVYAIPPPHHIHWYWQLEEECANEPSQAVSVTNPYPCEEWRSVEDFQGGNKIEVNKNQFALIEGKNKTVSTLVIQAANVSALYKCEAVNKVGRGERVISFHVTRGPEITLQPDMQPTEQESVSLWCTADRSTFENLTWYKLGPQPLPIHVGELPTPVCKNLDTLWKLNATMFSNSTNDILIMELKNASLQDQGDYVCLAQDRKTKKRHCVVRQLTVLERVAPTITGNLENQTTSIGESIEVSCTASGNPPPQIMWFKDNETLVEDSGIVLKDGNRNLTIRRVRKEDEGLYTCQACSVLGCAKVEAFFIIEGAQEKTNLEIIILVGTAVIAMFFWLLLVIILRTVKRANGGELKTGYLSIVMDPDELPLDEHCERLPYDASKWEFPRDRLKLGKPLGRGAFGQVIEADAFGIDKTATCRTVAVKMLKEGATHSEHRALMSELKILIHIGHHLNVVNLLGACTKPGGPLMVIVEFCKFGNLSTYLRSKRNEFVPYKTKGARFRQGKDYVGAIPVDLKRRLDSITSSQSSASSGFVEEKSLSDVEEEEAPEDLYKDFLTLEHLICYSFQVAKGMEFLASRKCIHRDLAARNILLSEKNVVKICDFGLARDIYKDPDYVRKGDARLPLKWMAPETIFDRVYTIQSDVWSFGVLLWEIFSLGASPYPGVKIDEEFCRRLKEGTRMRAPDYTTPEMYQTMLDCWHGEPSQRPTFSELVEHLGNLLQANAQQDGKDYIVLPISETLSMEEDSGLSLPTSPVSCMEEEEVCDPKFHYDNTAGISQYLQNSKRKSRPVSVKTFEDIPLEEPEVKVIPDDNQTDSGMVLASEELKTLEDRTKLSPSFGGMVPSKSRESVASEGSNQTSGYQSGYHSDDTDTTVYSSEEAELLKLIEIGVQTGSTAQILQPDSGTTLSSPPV
Experiment [19] shares this target. The following applies: at 1 µM.
Experiment [20] deals with Mast/stem cell growth factor receptor Kit (Homo sapiens) (UniProt P10721). The settings on record: at 0.1 µM.
Mast/stem cell growth factor receptor Kit (Homo sapiens), sequence (P10721 whole entry): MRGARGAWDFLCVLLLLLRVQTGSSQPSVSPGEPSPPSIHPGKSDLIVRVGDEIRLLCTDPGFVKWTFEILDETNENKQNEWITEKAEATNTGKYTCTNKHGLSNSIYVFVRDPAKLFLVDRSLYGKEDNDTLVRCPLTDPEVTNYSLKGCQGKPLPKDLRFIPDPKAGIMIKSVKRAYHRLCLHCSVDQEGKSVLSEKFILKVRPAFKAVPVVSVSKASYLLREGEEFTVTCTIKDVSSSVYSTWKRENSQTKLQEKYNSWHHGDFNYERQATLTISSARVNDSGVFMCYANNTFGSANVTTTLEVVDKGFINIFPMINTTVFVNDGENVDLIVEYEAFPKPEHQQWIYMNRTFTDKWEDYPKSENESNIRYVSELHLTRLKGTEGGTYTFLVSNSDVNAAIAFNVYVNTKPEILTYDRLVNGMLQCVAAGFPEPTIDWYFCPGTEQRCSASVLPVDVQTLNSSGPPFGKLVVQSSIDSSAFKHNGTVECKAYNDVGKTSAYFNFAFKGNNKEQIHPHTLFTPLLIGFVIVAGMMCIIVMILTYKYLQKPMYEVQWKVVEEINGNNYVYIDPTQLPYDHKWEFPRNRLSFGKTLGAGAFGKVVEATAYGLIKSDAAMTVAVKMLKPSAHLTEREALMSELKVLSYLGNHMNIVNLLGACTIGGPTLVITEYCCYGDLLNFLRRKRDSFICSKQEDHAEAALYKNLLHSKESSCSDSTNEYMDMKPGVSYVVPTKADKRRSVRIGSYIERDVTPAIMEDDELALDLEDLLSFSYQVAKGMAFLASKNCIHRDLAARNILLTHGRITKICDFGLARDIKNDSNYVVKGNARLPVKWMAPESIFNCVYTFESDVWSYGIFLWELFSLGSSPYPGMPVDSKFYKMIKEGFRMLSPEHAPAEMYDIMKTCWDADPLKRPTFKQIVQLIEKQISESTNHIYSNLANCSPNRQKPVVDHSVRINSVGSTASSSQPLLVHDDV

Structures are written as SMILES.

Tyrosine-protein kinase HCK (Homo sapiens), sequence (P08631 2-526 limits assumed): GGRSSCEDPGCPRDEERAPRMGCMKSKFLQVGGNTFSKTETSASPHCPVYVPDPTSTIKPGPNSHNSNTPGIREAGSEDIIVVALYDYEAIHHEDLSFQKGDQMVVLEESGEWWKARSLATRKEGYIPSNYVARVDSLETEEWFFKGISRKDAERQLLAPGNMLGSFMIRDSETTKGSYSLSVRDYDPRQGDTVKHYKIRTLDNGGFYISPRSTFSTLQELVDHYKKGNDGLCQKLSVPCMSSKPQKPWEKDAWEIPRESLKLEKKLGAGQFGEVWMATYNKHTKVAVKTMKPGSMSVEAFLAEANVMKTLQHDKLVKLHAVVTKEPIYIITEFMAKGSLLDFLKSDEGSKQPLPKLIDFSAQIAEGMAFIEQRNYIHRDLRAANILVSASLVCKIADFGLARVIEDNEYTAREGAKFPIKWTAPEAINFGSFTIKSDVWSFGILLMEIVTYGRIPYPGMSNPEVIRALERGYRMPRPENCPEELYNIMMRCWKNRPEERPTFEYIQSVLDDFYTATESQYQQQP
Tyrosine-protein kinase Fyn (Homo sapiens), sequence (P06241 2-537 limits assumed): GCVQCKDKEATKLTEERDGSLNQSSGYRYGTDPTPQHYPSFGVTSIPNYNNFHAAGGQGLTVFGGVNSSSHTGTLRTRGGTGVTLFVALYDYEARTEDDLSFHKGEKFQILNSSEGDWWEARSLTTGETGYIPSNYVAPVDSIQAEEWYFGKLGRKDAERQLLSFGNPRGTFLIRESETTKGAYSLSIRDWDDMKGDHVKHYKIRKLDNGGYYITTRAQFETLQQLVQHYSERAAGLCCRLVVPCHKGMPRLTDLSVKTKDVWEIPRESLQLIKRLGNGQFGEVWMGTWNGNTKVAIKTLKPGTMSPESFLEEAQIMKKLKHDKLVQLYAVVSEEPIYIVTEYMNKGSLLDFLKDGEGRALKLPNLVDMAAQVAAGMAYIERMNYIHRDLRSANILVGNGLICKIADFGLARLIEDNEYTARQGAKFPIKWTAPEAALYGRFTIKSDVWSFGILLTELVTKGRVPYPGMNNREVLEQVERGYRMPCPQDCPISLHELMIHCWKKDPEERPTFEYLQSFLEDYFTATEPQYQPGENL

A word on the inhibition: it is the change of the read-out against control, counted positive when it falls. As to `COC(=O)Nc1nc2ccc(S(=O)(=O)c3ccc(NC(=O)Nc4cc(C(F)(F)F)ccc4F)cc3)cc2[nH]1`, the inhibition in [1] came to 1.28%; in experiment [2], 3.3%; in experiment [3], 7.43%; in experiment [4], 1.19%; in experiment [5] it was 1.62%; in experiment [6], 0.84%. Besides, the inhibition in [7] came to 1.88%; in experiment [8], 0.18%; in experiment [9], 1.09%; in experiment [10], 1.08%; in experiment [11] it was 2.62%; in experiment [12], 0.99%. Also, the inhibition in experiment [13] was -1.29%; in experiment [14] it was 1.28%; in experiment [15], 1.9%; in experiment [16] it was -1.12%; in [17], 0.84%; in experiment [18], 4.59%. Also, the figures for the inhibition in [19] and in [20] were 6.23% and 2.47%, respectively.

As for `NS(=O)(=O)c1ccc(N/N=C2\C(=O)Nc3ccc4ncccc4c32)cc1`, the inhibition was 30.1% in experiment [1]; 13.6% in [2]; 73.5% in experiment [3]; 1.63% in experiment [4]; 13.7% in experiment [5]; 5.75% in experiment [6]. Besides, the inhibition was 27.8% in experiment [7]; -0.5% in experiment [8]; 1.85% in [9]; 2.75% in [10]; 18.5% in [11]; 2.63% in [12]. The inhibition came out at 17.3% in [13]; 1.52% in experiment [14]; 22.4% in [15]; 14.2% in experiment [16]; 67.7% in experiment [17]; 61.6% in experiment [18]. In addition, the inhibition in [19] came out at 88.6%; in experiment [20] it was 63.8%.

Consider `CCOc1ccc2c(-c3ccnc(Nc4cccc(C(F)(F)F)c4)n3)cnn2n1`, for which the inhibition in [1] was 4.94%; in experiment [2], 4.28%; in experiment [3], 6.8%; in [4], -0.5%; in [5], 1.57%; in [6], 0.36%. The inhibition was found to be 1.46% in [7]; 0.63% in experiment [8]; 1% in [9]; 0.45% in [10]; 4.47% in [11]; 1.9% in experiment [12]. Also, the inhibition was 5.28% in experiment [13]; 0.91% in experiment [14]; 0.53% in experiment [15]; -1.95% in experiment [16]; -0.21% in experiment [17]; 4.26% in experiment [18]. For the same compound, the inhibition in [19] worked out at 7.57%; in experiment [20] it was 3.18%.

As to `COc1ccc(-c2cc3c(N)ncnc3o2)cc1`, the inhibition in experiment [1] is 3.42%; in [2] it was -0.32%; in [3], 7.05%; in experiment [4] it was -3.63%; in experiment [5], -0.91%; in experiment [6], -0.41%. The inhibition was 2.44% in experiment [7]; -2.87% in experiment [8]; -2.2% in experiment [9]; -0.48% in experiment [10]; 0.68% in experiment [11]; -0.12% in experiment [12]. Moreover, the inhibition in [13] is 7.71%; in [14], -0.86%; in experiment [15], 3.1%; in experiment [16], -0.88%; in experiment [17], 0.39%; in experiment [18] it was 0.19%. In addition, the results for the inhibition in experiment [19] and in [20] were 2.97% and -0.07%, respectively.

For the compound `COc1cc(/C=N/Nc2ncnc3[nH]ncc23)ccc1O`, the inhibition came out at 41.2% in experiment [1]; 11.1% in experiment [2]; 54.2% in [3]; 3.46% in [4]; 12.5% in experiment [5]; 5.52% in experiment [6]. The inhibition came out at 15.3% in experiment [7]; 3.28% in experiment [8]; 3.65% in experiment [9]; 1.29% in experiment [10]; 7.65% in [11]; 8.12% in [12]. For the same compound, the inhibition in experiment [13] is 9.29%; in [14], 1.72%; in experiment [15], 4.07%; in experiment [16], -1.64%; in experiment [17], 2.59%; in [18], 10.3%. In addition, the inhibition in experiment [19] came to 45.6%; in [20] it was 11.4%.

On to `COc1cccc(-n2ncc3c(N/N=C/c4ccc(F)cc4)ncnc32)c1`, for which the inhibition in experiment [1] is 31.1%; in [2] it was 6.41%; in [3], 17.5%; in experiment [4] it was 2.52%; in experiment [5], 3.62%; in experiment [6] it was -0.02%. The inhibition in experiment [7] was 2.69%; in [8], 2.92%; in [9] it was 2.32%; in [10] it was 1.34%; in experiment [11] it was 2.7%; in experiment [12], 4.84%. Besides, the inhibition was 6.9% in experiment [13]; 1.38% in [14]; 4.42% in experiment [15]; -1.52% in experiment [16]; 1.02% in experiment [17]; 8.15% in experiment [18]. Further, the inhibition in experiment [19] stood at 20.6%; in [20], 5.42%.

For the compound `CCn1c(-c2nonc2N)nc2c(C#CC(C)(C)O)ncc(OC3CCNCC3)c21`, the inhibition in experiment [1] was 5.91%; in [2], 3.4%; in experiment [3] it was 7.03%; in [4], 1.97%; in experiment [5], 2.36%; in experiment [6], 1.46%. Also, the inhibition in experiment [7] came out at 3.32%; in [8] it was 1.16%; in [9], 2.07%; in [10], 1.99%; in experiment [11], 2.09%; in experiment [12], 3.54%. Besides, the inhibition was 3.51% in experiment [13]; 1.5% in experiment [14]; 2.39% in experiment [15]; -2.24% in [16]; -1.24% in experiment [17]; 27.1% in [18]. The values for the inhibition in experiment [19] and in [20] were 76.1% and 2.24%, respectively.
